Source: PubChem BioAssay (EPA / NIEHS)
Where “and” joins values, the source holds several entries; their conditions need not be identical. Equal values may be shown once. Inconclusive results are not listed. More than one record can exist for a structure, and the calls need not agree. Calls of active or inactive are those of the source. How the source made its calls, unless noted: active means hit-call score of the fitted dose curve at least 0.9, where 1 is the maximum; inactive means score below 0.9.

Experiments:
[1] = target: Bile acid receptor (Homo sapiens) (UniProt Q96RI1); assay: ATG_FXR_TRANS: Attagene TRANS-FACTORIAL HepG2 Assay for Farnesoid X Receptor (FXR) (AID 2282979; active means hit-call score of the fitted dose curve at least 0.9, where 1 is the maximum;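 further: hits raise reporter mRNA above DMSO so AC50 marks FXR activation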); conditions: HepG2 Attagene TRANS FXR-GAL4 reporter transcription
Summary of the method: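 Transient transfection of HepG2 with multiplexed GAL4-UAS reporter units; exogenous FXR-GAL4 chimera. Dose 24 h → TriZol RNA → oligo(dT) RT → PCR, 6-FAM primer extension, HpaI cut → CE. Gain vs DMSO.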

[2] = target: Oxysterols receptor LXR-alpha (Homo sapiens) (UniProt Q13133); assay: ATG_LXRa_TRANS: Attagene TRANS-FACTORIAL HepG2 Assay for human Liver X Receptor alpha (LXRa) (AID 2282980; active means hit-call score of the fitted dose curve at least 0.9, where 1 is the maximum); conditions: HepG2 Attagene TRANS reporter, LXRa transactivation
Summary of the method: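 Transfect HepG2 with GAL4-UAS multiplex reporter constructs (TRANS format, chimeric receptor-GAL4); treat 24 h; extract RNA, reverse-transcribe, PCR-amplify, FAM-label, HpaI-digest; resolve fragments by capillary electrophoresis. Upward response vs DMSO.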

[3] = target: Oxysterols receptor LXR-beta (Homo sapiens) (UniProt P55055); assay: ATG_LXRb_TRANS: Attagene TRANS-FACTORIAL HepG2 Assay for human Liver X Receptor beta (LXRb) (AID 2282981; active means hit-call score of the fitted dose curve at least 0.9, where 1 is the maximum); conditions: HepG2 Attagene TRANS GAL4-LXRb reporter, mRNA
Summary of the method: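 Cells: HepG2, transiently transfected with GAL4-UAS reporter units plus LXRb-Gal4 fusion. Treatment: 24 h. Detection: reporter mRNA by RT-PCR, 6-FAM labelling, HpaI digestion, capillary electrophoresis.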

[4] = ATG_M_06_TRANS: Attagene TRANS-FACTORIAL HepG2 Assay for M06 Transcription Factor (Internal Marker) (AID 2282983; active means hit-call score of the fitted dose curve at least 0.9, where 1 is the maximum); conditions: HepG2 Attagene TRANS M06 internal marker reporter
Summary of the method: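 Transfect HepG2 with MRTUs → dose compounds 24 h → isolate RNA, oligo(dT) RT → PCR with reporter primers → 6-FAM primer extension → HpaI digest → CE fragment analysis. Positive direction vs DMSO.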

[5] = ATG_M_32_TRANS: Attagene TRANS-FACTORIAL HepG2 Assay for M32 Transcription Factor (Internal Marker) (AID 2282984; active means hit-call score of the fitted dose curve at least 0.9, where 1 is the maximum;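 further: transcript level of a background control reporter unit measured by RT-PCR and capillary electrophoresis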); conditions: HepG2 Attagene TRANS M32 internal marker reporter
Summary of the method: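 Using transiently transfected HepG2 cells exposed to test chemicals for 24 h, reporter transcripts are converted to labelled cDNA fragments and quantified by capillary electrophoresis. DMSO defines the activity baseline.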

[6] = target: Nuclear receptor subfamily 4 group A member 2 (Homo sapiens) (UniProt P43354); assay: ATG_NURR1_TRANS: Attagene TRANS-FACTORIAL HepG2 Assay for human Nuclear Receptor Related Protein 1 (NURR1) (AID 2282985; active means hit-call score of the fitted dose curve at least 0.9, where 1 is the maximum); conditions: HepG2 Attagene TRANS reporter, mRNA readout
Summary of the method: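 Cells: HepG2, transiently transfected. Exposure: 24 h. Detection: fluorescence of labelled RT-PCR products separated by capillary electrophoresis; upward fit versus DMSO.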

[7] = target: Transcriptional activator Myb (Homo sapiens) (UniProt P10242); assay: ATG_Myb_CIS: Attagene CIS-FACTORIAL HepG2 Assay for human Myeloblastosis (Myb) Proto-Oncogene Transcription Factor (AID 2282986); conditions: HepG2 Attagene CIS-FACTORIAL Myb reporter transcription; actives raise or lower the signal
Summary of the method: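 Reporter mRNA is quantified by RT-PCR and capillary electrophoresis 24 h after dosing HepG2 cells transfected with cis-regulated reporter units, which track endogenous transcription factor activity. Gain and loss of signal are fitted versus DMSO baseline.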

[8] = target: Nuclear respiratory factor 1 (Homo sapiens) (UniProt Q16656); assay: ATG_NRF1_CIS: Attagene CIS-FACTORIAL HepG2 Assay for human Nuclear Respiratory Factor 1 (NRF1) Orphan Gene (AID 2282987); conditions: HepG2 NRF1 cis-element reporter, Attagene multiplex; actives raise or lower the signal
Summary of the method: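 Endogenous NRF1-driven reporter transcription in transfected HepG2 cells after 24 h treatment. Readout: RT-PCR products, 6-FAM labelled and resolved by capillary electrophoresis; changes fitted both directions relative to DMSO.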

[9] = ATG_NFI_CIS: Attagene CIS-FACTORIAL HepG2 Assay for human Nuclear Factor I (NFI) (AID 2282989); conditions: HepG2 cis-regulatory reporter, NFI response element transcription; actives raise or lower the signal
Summary of the method: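 HepG2, transient MRTU, 24 h exposure; RNA→cDNA→PCR→FAM label→HpaI→CE fluorescence. Bidirectional fit, DMSO = baseline.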

[10] = target: Myc proto-oncogene protein (Homo sapiens) (UniProt P01106); assay: ATG_Myc_CIS: Attagene CIS-FACTORIAL HepG2 Assay for human Myelocytomatosis (Myc) Proto-Oncogene Transcription Factor (AID 2282990); conditions: HepG2, Attagene cis-reporter transcription factor activity; actives raise or lower the signal
Summary of the method: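 HepG2, transient MRTU transfection (cis promoters, endogenous TFs); 24 h dosing; TriZol RNA → oligo(dT) RT → PCR → 6-FAM primer extension → HpaI cut → CE. Bidirectional fit vs DMSO.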

[11] = ATG_NRF2_ARE_CIS: Attagene CIS-FACTORIAL HepG2 Assay for human Nuclear Factor Erythroid 2 Related Factor 2 (NFR2) response to Antioxidant Response Elements (ARE) (AID 2282992); conditions: HepG2 Attagene ARE/NRF2 reporter, transcription factor activity; actives raise or lower the signal;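 on AC50: reporter mRNA level measured by RT-PCR and capillary electrophoresis fluorescence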
Summary of the method: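 Transient MRTU transfection of HepG2; 24 h compound exposure; TriZol RNA, RT with oligo(dT), PCR, 6-FAM primer extension, HpaI cut, CE. Bidirectional fit vs DMSO.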

[12] = ATG_Oct_MLP_CIS: Attagene CIS-FACTORIAL HepG2 Assay for human Octamer-Binding Transcription Factor (Oct) (AID 2282993); conditions: HepG2 Attagene cis-factorial Oct reporter, mRNA; actives raise or lower the signal
Summary of the method: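 Multiplexed cis-reporter assay in human liver HepG2 cells, 24 h incubation. Reporter RNA amplified and labelled, then resolved by capillary electrophoresis; DMSO serves as negative control and baseline.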

[13] = target: Cellular tumor antigen p53 (Homo sapiens) (UniProt P04637); assay: ATG_p53_CIS: Attagene CIS-FACTORIAL HepG2 Assay for human p53 Transcription Factor (AID 2282994); conditions: HepG2 p53 cis-element reporter, Attagene mRNA; actives raise or lower the signal
Summary of the method: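 HepG2, transient MRTU transfection (cis promoter elements, endogenous TFs); 24 h dosing; RNA isolation, RT-PCR, 6-FAM primer extension, HpaI digest, CE fluorescence; bidirectional fit vs DMSO.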

[14] = BSK_3C_uPAR: BioMAP Diversity Plus: 3C Assay for Urokinase-type plasminogen activator receptor (uPAR) Biomarker Activity (AID 2282998); conditions: BioMAP 3C HUVEC, uPAR biomarker ELISA; actives raise or lower the signal
Summary of the method: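 Dose primary human umbilical vein endothelial cells, incubate 24 h, measure cell-surface uPAR by ELISA, then fit the signal in both directions against the DMSO negative control.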

[15] = BSK_3C_VCAM1: BioMAP Diversity Plus: 3C Assay for Vascular cell adhesion molecule 1 (VCAM1) Biomarker Activity (AID 2282999); conditions: BioMAP 3C HUVEC, VCAM1 ELISA, cytokine-stimulated; actives raise or lower the signal
Summary of the method: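 Endothelial cells from human umbilical vein are treated with test chemical. At 24 h, VCAM-1 is measured by ELISA, and responses in either direction are fitted relative to DMSO.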

[16] = BSK_4H_Eotaxin3: BioMAP Diversity Plus: 4H Assay for Eotaxin 3 Biomarker Activity (AID 2283000); conditions: primary human endothelial cells (HUVEC); actives raise or lower the signal
Summary of the method: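 Chemicals were added to human umbilical vein endothelium cultures, and Eotaxin-3 was quantified by ELISA at 24 h. Values were derived by bidirectional fitting with DMSO serving as negative control and activity baseline.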

[17] = target: human Peroxisome Proliferator-activated Receptor alpha (PPARa), PPARA (gene 5465) (UniProt Q07869); assay: ATG_PPARa_TRANS: Attagene TRANS-FACTORIAL HepG2 Assay for human Peroxisome Proliferator-activated Receptor alpha (PPARa) (AID 2283001; active means hit-call score of the fitted dose curve at least 0.9, where 1 is the maximum)
Summary of the method: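 Reporter transcripts from GAL4-UAS units in transfected HepG2 were quantified 24 h after dosing. Detection used reverse transcription, PCR, fluorescent primer extension and capillary electrophoresis, with DMSO as baseline.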

[18] = target: Hepatocyte nuclear factor 4-alpha (Homo sapiens) (UniProt P41235); assay: ATG_HNF4a_TRANS: Attagene TRANS-FACTORIAL HepG2 Assay for human Hepatocyte Nuclear Factor 4 alpha (HNF4a) (AID 2282982; active means hit-call score of the fitted dose curve at least 0.9, where 1 is the maximum); conditions: HepG2 HNF4a transactivation reporter, mRNA readout
Summary of the method: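 Transfected HepG2 reporter cells are dosed for 24 h; reporter RNA is reverse-transcribed, amplified, fluorescently labelled and HpaI-digested before CE sizing. Positive-direction fit against DMSO.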

[19] = ATG_NF_kB_CIS: Attagene CIS-FACTORIAL HepG2 Assay for human Nuclear Factor Kappa B (NF-kB) (AID 2282991); conditions: HepG2 Attagene cis-factorial NF-kB reporter mRNA; actives raise or lower the signal
Summary of the method: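 Readout is reporter transcript level, gain or loss versus DMSO, measured 24 h post-dose via RT-PCR, fluorescent labelling and capillary electrophoresis. Human HepG2 liver cells carried transiently transfected CIS reporter constructs reflecting endogenous factors.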

[20] = BSK_3C_TissueFactor: BioMAP Diversity Plus: 3C Assay for Tissue Factor Biomarker Activity (AID 2282997); conditions: BioMAP 3C HUVEC, tissue factor biomarker readout; actives raise or lower the signal
Summary of the method: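 ELISA read-out of Tissue Factor levels on human umbilical vein endothelium collected 24 h after chemical dosing. Gain or loss of signal was fitted relative to DMSO.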

Measured: AC50

Chain of Transcriptional activator Myb (Homo sapiens) (P10242 whole entry, looked up): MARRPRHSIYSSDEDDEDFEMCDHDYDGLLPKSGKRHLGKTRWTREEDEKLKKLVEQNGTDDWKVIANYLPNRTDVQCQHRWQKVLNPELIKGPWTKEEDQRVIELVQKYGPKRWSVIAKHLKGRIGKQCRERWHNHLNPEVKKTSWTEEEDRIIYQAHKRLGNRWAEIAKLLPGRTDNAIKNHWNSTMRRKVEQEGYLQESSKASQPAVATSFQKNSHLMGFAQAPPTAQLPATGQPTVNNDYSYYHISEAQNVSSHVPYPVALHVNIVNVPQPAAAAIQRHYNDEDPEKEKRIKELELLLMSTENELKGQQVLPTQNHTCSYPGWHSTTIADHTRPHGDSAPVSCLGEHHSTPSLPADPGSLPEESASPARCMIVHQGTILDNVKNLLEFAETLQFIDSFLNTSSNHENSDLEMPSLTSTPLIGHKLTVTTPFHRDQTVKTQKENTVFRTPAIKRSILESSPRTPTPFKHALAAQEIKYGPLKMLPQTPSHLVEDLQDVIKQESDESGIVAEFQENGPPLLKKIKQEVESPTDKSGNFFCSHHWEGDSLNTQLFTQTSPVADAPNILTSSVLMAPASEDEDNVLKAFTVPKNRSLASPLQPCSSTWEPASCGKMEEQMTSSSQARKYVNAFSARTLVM
Chain of Hepatocyte nuclear factor 4-alpha (Homo sapiens) (P41235 whole entry, looked up): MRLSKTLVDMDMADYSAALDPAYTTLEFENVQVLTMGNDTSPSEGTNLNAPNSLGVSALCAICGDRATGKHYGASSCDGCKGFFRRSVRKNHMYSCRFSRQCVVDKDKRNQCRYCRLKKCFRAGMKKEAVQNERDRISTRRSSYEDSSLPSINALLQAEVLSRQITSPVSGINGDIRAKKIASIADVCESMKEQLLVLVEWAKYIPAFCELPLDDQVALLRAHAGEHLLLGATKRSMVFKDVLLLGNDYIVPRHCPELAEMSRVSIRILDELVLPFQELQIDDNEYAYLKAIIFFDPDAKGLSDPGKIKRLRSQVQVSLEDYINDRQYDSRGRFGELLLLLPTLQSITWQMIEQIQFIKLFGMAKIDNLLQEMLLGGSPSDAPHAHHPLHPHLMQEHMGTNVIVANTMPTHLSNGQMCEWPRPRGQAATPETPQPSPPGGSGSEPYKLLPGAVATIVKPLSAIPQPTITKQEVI
Chain of Oxysterols receptor LXR-beta (Homo sapiens) (P55055 whole entry, looked up, the tested form may be a part): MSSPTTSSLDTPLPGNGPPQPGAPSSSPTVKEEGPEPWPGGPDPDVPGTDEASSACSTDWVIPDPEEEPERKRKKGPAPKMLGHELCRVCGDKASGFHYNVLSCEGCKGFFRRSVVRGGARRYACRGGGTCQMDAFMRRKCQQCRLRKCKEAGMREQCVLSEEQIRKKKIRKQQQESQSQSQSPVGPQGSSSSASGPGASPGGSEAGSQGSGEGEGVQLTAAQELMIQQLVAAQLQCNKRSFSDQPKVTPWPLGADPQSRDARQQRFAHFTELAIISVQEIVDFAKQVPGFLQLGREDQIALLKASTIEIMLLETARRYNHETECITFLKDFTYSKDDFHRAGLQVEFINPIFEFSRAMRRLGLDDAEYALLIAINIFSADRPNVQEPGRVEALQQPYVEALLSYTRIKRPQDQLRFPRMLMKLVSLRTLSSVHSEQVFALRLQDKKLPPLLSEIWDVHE
Chain of human Peroxisome Proliferator-activated Receptor alpha (PPARa), PPARA (gene 5465) (Q07869 whole entry, looked up, the tested form may be a part): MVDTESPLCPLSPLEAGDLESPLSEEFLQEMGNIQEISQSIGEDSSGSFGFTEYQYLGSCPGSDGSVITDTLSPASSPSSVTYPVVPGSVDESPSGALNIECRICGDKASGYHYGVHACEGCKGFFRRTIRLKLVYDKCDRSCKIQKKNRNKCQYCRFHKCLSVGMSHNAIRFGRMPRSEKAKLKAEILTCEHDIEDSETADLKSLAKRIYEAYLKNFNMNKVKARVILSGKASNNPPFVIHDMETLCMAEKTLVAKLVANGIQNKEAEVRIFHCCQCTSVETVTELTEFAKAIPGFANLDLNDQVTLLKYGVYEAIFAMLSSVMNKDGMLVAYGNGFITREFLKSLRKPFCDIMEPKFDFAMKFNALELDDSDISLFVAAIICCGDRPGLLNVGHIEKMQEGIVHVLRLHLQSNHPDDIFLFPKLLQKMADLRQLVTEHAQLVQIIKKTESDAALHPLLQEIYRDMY
Chain of Nuclear receptor subfamily 4 group A member 2 (Homo sapiens) (P43354 whole entry, looked up): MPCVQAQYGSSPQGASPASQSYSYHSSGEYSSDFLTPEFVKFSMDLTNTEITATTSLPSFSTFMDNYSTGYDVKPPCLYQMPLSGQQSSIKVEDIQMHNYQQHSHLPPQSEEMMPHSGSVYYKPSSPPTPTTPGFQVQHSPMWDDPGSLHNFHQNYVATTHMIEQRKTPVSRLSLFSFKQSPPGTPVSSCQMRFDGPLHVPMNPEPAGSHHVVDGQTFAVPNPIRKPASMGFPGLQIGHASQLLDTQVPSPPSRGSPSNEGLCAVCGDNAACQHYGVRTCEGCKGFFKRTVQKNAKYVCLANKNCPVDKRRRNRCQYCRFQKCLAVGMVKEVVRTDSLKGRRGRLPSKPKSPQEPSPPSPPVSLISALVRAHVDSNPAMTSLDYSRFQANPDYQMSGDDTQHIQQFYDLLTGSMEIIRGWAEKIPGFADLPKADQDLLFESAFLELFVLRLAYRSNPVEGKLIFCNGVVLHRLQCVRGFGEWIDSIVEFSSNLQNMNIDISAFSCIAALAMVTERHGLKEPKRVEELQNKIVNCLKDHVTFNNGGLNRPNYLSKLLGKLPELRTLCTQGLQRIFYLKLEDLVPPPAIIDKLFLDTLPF
Chain of Cellular tumor antigen p53 (Homo sapiens) (P04637 whole entry, looked up): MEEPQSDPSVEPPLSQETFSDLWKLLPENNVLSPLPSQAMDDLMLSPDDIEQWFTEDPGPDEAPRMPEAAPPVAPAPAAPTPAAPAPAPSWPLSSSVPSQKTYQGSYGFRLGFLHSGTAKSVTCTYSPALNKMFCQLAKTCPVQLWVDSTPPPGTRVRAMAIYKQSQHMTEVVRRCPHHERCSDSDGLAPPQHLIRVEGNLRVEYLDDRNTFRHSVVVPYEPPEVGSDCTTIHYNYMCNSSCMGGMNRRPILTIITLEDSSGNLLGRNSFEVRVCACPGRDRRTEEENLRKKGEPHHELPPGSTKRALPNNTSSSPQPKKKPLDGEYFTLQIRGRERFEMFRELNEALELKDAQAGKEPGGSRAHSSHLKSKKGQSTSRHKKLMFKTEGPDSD
Chain of Nuclear respiratory factor 1 (Homo sapiens) (Q16656 whole entry, looked up): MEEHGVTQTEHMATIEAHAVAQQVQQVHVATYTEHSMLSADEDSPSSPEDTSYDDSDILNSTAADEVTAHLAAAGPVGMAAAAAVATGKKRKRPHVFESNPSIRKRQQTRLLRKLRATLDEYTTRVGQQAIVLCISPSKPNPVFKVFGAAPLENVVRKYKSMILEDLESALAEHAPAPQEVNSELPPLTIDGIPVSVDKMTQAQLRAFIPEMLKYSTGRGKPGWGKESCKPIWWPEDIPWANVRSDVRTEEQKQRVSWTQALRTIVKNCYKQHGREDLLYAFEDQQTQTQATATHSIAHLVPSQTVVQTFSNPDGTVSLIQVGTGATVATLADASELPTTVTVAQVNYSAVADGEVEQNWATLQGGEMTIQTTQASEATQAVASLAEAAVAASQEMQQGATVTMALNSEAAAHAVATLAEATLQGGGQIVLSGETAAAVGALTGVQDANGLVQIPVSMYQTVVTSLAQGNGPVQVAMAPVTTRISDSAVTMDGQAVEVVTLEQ
Chain of Bile acid receptor (Homo sapiens) (Q96RI1 whole entry, looked up, the tested form may be a part): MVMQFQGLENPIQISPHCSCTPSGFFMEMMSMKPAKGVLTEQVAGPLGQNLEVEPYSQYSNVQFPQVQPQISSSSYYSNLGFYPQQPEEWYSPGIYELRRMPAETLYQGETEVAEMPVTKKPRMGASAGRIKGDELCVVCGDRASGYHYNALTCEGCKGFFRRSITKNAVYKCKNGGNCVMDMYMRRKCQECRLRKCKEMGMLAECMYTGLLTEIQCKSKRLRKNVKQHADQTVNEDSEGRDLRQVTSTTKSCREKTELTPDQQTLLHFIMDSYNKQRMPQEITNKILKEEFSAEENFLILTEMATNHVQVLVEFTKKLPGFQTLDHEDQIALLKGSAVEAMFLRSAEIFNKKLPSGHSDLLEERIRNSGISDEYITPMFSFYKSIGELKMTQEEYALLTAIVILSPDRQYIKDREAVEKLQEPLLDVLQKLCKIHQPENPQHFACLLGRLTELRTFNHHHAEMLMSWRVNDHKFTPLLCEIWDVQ
Chain of Oxysterols receptor LXR-alpha (Homo sapiens) (Q13133 whole entry, looked up, the tested form may be a part): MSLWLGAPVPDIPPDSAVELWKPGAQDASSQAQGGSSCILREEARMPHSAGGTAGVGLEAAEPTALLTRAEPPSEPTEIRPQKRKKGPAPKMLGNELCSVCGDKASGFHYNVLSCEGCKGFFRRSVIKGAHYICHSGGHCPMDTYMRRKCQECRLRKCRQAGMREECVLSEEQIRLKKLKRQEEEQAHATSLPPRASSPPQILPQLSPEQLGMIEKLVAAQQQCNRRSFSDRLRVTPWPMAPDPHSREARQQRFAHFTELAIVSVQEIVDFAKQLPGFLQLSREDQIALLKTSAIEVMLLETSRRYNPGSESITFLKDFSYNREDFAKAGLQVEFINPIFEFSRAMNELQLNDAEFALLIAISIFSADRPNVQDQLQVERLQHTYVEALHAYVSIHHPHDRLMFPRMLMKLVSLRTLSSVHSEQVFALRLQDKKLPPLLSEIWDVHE
Chain of Myc proto-oncogene protein (Homo sapiens) (P01106 whole entry, looked up): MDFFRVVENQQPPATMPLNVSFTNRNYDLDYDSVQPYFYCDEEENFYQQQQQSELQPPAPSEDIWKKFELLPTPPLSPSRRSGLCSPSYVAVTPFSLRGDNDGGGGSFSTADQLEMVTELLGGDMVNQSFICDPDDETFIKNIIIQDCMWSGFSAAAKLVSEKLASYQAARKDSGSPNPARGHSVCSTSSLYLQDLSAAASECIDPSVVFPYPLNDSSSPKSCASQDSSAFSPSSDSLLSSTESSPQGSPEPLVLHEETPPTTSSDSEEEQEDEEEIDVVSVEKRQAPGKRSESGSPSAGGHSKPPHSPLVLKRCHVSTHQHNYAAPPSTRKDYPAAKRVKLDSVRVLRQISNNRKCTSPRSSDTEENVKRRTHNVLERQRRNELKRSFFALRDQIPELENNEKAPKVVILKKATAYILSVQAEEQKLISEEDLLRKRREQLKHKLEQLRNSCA

CCOP(=S)(OCC)SCn1c(=O)oc2cc(Cl)ccc21
active: [11] 16 µM | [12] 14.1 µM
not listed: [18] | [19] | [20]
inactive: all other assays above

CCCCNC(=O)OCC#CI
active: [18] 64.2 µM | [9] 49 µM | [10] 26.4 µM | [11] 27.6 µM | [12] 29.9 µM | [13] 33.5 µM | [14] 13.4 µM and 12.9 µM | [15] 16.2 µM and 20.8 µM | [16] 17.3 µM and 15.1 µM
inactive: [1] | [2] | [3] | [4] | [7] | [8] | [9] | [10] | [11] | [12] | [13] | [17]

C#CCOS(=O)OC1CCCCC1Oc1ccc(C(C)(C)C)cc1 (configuration not stated)
active: [11] 1.19 µM | [12] 0.811 µM | [14] 7.03 µM | [15] 12.8 µM | [16] 27.7 µM
not listed: [5] | [6] | [17]
inactive: all other assays above

N#Cc1nn(-c2c(Cl)cc(C(F)(F)F)cc2Cl)c(N)c1S(=O)C(F)(F)F (configuration not stated)
active: [2] 18.5 µM | [3] 11.7 µM | [11] 5.51 µM | [12] 10.2 µM | [14] 22 µM | [16] 20 µM
inactive: [1] | [2] | [3] | [18] | [4] | [5] | [7] | [8] | [9] | [10] | [11] | [12] | [13] | [15] | [17]

COC(=O)C=C(C)OP(=O)(OC)OC
active: [11] 50 µM
not listed: [2] | [4] | [17] | [19] | [20]
inactive: all other assays above

N#CC(CCc1ccc(Cl)cc1)(Cn1cncn1)c1ccccc1 (configuration not stated)
active: [11] 10.3 µM
not listed: [2] | [4] | [6] | [17] | [20]
inactive: all other assays above

CC(C)C1(C)N=C(c2nc3ccccc3cc2C(=O)O)NC1=O (configuration not stated)
not listed: [20]
inactive: all other assays above

CON(C)C(=O)Nc1ccc(Cl)c(Cl)c1
active: [11] 27.8 µM [middle of 4 runs]
not listed: [1] | [20]
inactive: all other assays above

COc1nc(C)nc(NC(=O)NS(=O)(=O)c2ccccc2CCC(F)(F)F)n1
inactive: [1] | [2] | [3] | [18] | [4] | [5] | [6] | [7] | [8] | [9] | [10] | [19] | [11] | [12] | [13] | [14] | [15] | [16] | [17]
active: [11] 16.7 µM and 31.3 µM

CO/C=C(/C(=O)OC)c1ccccc1Oc1cc(Oc2ccccc2C#N)ncn1
inactive: [2] | [3] | [18] | [4] | [5] | [6] | [7] | [8] | [9] | [10] | [11] | [12] | [13] | [15] | [17]
active: [6] 71.2 µM | [8] 65.6 µM | [12] 15.6 µM | [14] 13.3 µM [middle of 4 runs] | [15] 21.1 µM | [16] 24.8 µM [middle of 4 runs]

CCCC1COC(Cn2cncn2)(c2ccc(Cl)cc2Cl)O1 (configuration not stated)
inactive: [2] | [3] | [18] | [4] | [5] | [6] | [7] | [8] | [9] | [10] | [19] | [11] | [12] | [13] | [14] | [15] | [16] | [17]
active: [11] 27.1 µM | [12] 8.1 µM

CC(C)Oc1cc(-n2nc(C(C)(C)C)oc2=O)c(Cl)cc1Cl
active: [11] 7.62 µM | [12] 10.6 µM | [14] 32 µM | [15] 25.4 µM | [16] 31.9 µM
not listed: [2] | [20]
inactive: all other assays above
